# Assay results as given in PubChem BioAssay (NCATS).
# Where “and” joins values, the source holds several entries; their conditions need not be identical. Identical values can stand only once. Records with an inconclusive call do not appear. Where a structure was tested more than once in an assay, its records may differ in their call. Calls of active or inactive are those of the source. Unless noted, the rule behind the calls is not given here.
# Columns and labels:
# [1] = target: Arylsulfatase A (Homo sapiens) (UniProt P15289); test: qHTS screen for enhancers of Arylsulfatase A (ASA1): LOPAC Validation Assay (AID 720538; active = well fitted curve in the direction sought with a large enough effect; an effect the other way counts as inactive or inconclusive; note: 0% is about no effect); settings: outcome: dose series up to 57.5 µM
# Method in brief: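 Read-out: fluorescence at Ex=525/Em=598 nm after 1N NaOH final stop. Patient fibroblasts carrying ASA-I179S had 48h compound exposure, then 14h room-temperature pNCS hydrolysis (0.5mM final) in lysis buffer. Signal increase = enhanced activity.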
# [2] = qHTS for compounds that reverse cellular toxicity of Amyloid beta (A-beta) peptide in yeast: LOPAC Validation Assay (AID 720559; active = well fitted curve in the direction sought with a large enough effect; an effect the other way counts as inactive or inconclusive;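 note: plate controls were DMSO for no effect and equimolar ferric chloride plus clioquinol rescue for full effect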)
# Method in brief: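 OD600 growth readout after 48 hr at 30 C; A-beta-toxic yeast plus pinned compounds in medium. Normalization: DMSO = negative, equimolar FeCl3 + clioquinol = positive.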
# [3] = qHTS for Activators of Parkin Expression: LOPAC Validation Assay (NLuc Reporter) (AID 720572; active = well fitted curve in the direction sought with a large enough effect; an effect the other way counts as inactive or inconclusive;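 note: 0% = DMSO and 100% = positive control compound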)
# Method in brief: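 Parkin promoter-driven FLuc/NLuc neuronal reporter cells; 24 h plating, 7-pt dose response, 24 h at 37 C/5% CO2; FLuc then NanoLuc reagent, 10 min each, luminescence; DMSO/positive control normalized.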
# [4] = qHTS for Activators of Parkin Expression: LOPAC Validation Assay (FLuc Reporter) (AID 720573; active = well fitted curve in the direction sought with a large enough effect; an effect the other way counts as inactive or inconclusive;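 note: 0% = DMSO and 100% = positive control compounds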)
# Method in brief: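 FLuc luminescence read-out from a neuronal line expressing a Parkin-promoter-driven coincidence reporter. Cells treated 24 h at 37 C, 5% CO2 with compounds at 7 concentrations; signal increase normalized to DMSO and positive control.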
# [5] = target: Hexokinase-4 (Homo sapiens) + Glucokinase regulatory protein (Homo sapiens) (UniProt P35557+Q14397); test: qHTS assay for inhibitors of recombinant human GCK-GKRP interaction: Diaphorase-coupled assay (AID 743205; active = well fitted curve in the direction sought with a large enough effect; an effect the other way counts as inactive or inconclusive)
# Method in brief: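 Resorufin fluorescence (525/590 nm), read each minute over 30 min, reports GCK activity coupled via G6PDH and diaphorase. Reaction: 10 nM GST-GCK, 10 nM FLAG-GKRP, 5 mM glucose, 0.4 mM ATP, 0.15 mM NADP+, 0.1 mM resazurin.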
# [6] = qHTS Assay for Identifying Gametocytocidal Compounds (AID 743244; active = well fitted curve in the direction sought with a large enough effect; an effect the other way counts as inactive or inconclusive; note: potency is the fitted concentration of half-maximal effect;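 for max response: % is set by controls: 0 for no effect and ±100 for the full control effect; actives lower the fluorescent signal which means gametocytes are killed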); settings: P. falciparum 3D7 stage III-V gametocytes, alamarBlue, 72 h; max response: stronger effect = lower value
# Method in brief: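 Compounds are pinned into medium, gametocytes (stage III–V, 3D7, 20,000 cells/well) added, and plates held 72 h at 37 °C in 5% CO2. AlamarBlue follows for 24 h before fluorescence reading.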
# [7] = qHTS for small molecule inhibitors of Yes1 kinase: Counter Assay (AID 686950; active = well fitted curve in the direction sought with a large enough effect; an effect the other way counts as inactive or inconclusive;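 note: no kinase present so only ADP-Glo detection of a fixed ADP amount is tested; luminescence from ADP-Glo reporting ADP in a fixed ATP and ADP mixture; 0% = DMSO wells with ATP plus ADP and -100% = ATP-only wells without ADP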)
# Method in brief: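 Luminescence read-out from ADP-Glo quantifies a fixed ADP amount (0.02 mM ADP with 0.08 mM ATP) after 60 min at room temperature; signal is normalized between DMSO wells with ATP/ADP and with 0.1 mM ATP alone.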
# [8] = qHTS profiling for inhibitors of Plasmodium falciparum (3D7) proliferation (AID 743322);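 note: infected erythrocytes exposed to compound for 72 h before lysis; 100% = DMSO vehicle wells and 0% = 0.29 µM artemisinin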; settings: P. falciparum 3D7 proliferation; at 28.7 µM (top of the series)
# Method in brief: (§1)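 Erythrocytes infected with P. falciparum (0.3% parasitemia, 2.5% hematocrit) incubated with compounds 72 h at 37 C, 5% CO2. Lysis with saponin/Triton buffer containing SYBR Green I, overnight at room temperature in the dark; DNA fluorescence (485/535 nm) normalised to 0.29 uM artemisinin and DMSO.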
# [9] = qHTS profiling for inhibitors of Plasmodium falciparum (DD2) proliferation (AID 743323); settings: lower = more inhibition; at 28.7 µM (top of the series)
# Method in brief: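 Parasite DNA quantified by SYBR Green fluorescence (ex 485, em 535 nm) after saponin/Triton lysis and overnight dark incubation. Cultures: 0.3% parasitemia, 2.5% hematocrit, 72 h, 37 C; data scaled between DMSO and 0.29 uM artemisinin.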
# [10] = qHTS profiling for inhibitors of Plasmodium falciparum (HB3) proliferation (AID 743324; active = well fitted curve in the direction sought with a large enough effect; an effect the other way counts as inactive or inconclusive;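 note: 100% = DMSO vehicle wells and 0% = artemisinin-treated control wells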); settings: Plasmodium falciparum HB3 blood-stage proliferation; at 28.7 µM (top of the series)
# Method in brief: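 P. falciparum HB3 grown in erythrocytes (0.3% parasitemia, 2.5% hematocrit final) with compound for 72 h at 37 C, 5% CO2. Parasite DNA detected by SYBR Green after saponin/triton lysis overnight; normalized to 0.29 uM artemisinin and DMSO.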
# [11] = qHTS profiling of the MIPE4 collection as inhibitors of Plasmodium falciparum (DD2) proliferation (AID 743345); settings: P. falciparum Dd2 in erythrocytes, SYBR Green DNA, 72 h; at 28.5 µM (top of the series) unless noted
# Method in brief: as §1
# [12] = qHTS profiling of the MIPE4 collection as inhibitors of Plasmodium falciparum (3D7) proliferation (AID 743344);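 note: scaled between DMSO vehicle wells and 0.29 µM artemisinin as full inhibition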; settings: P. falciparum 3D7 in erythrocytes, SYBR Green DNA fluorescence, 72 h; at 28.5 µM (top of the series) unless noted
# Method in brief: as §1
# Chain of Arylsulfatase A (Homo sapiens) (P15289 whole entry, looked up): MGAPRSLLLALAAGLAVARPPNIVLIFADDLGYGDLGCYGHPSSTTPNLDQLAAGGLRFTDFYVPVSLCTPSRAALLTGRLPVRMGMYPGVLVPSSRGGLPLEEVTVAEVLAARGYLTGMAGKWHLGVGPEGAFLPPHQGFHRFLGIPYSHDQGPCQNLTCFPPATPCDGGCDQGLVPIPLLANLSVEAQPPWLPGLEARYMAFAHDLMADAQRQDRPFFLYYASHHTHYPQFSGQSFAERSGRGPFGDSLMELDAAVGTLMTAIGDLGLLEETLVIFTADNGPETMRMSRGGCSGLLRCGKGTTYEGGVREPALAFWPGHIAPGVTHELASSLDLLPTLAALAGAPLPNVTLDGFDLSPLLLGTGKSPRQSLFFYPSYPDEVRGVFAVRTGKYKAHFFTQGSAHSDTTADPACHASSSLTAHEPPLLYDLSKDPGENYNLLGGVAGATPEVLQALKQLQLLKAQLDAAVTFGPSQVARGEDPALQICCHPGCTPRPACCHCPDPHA
# Chain of Hexokinase-4 (Homo sapiens) + Glucokinase regulatory protein (Homo sapiens) (P35557 whole entry, looked up): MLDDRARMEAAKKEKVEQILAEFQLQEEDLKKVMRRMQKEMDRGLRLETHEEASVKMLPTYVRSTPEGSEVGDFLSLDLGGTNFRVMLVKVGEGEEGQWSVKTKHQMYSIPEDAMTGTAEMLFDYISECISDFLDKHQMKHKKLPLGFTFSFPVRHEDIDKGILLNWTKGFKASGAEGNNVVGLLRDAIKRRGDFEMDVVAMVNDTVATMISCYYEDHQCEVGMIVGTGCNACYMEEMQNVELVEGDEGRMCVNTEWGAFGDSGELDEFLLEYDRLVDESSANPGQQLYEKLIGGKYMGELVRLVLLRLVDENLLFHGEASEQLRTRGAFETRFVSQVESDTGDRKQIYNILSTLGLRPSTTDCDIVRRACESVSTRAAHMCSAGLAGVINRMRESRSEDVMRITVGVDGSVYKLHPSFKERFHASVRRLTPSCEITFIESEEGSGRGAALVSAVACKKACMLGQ
# Chain of Hexokinase-4 (Homo sapiens) + Glucokinase regulatory protein (Homo sapiens) (Q14397 whole entry, looked up): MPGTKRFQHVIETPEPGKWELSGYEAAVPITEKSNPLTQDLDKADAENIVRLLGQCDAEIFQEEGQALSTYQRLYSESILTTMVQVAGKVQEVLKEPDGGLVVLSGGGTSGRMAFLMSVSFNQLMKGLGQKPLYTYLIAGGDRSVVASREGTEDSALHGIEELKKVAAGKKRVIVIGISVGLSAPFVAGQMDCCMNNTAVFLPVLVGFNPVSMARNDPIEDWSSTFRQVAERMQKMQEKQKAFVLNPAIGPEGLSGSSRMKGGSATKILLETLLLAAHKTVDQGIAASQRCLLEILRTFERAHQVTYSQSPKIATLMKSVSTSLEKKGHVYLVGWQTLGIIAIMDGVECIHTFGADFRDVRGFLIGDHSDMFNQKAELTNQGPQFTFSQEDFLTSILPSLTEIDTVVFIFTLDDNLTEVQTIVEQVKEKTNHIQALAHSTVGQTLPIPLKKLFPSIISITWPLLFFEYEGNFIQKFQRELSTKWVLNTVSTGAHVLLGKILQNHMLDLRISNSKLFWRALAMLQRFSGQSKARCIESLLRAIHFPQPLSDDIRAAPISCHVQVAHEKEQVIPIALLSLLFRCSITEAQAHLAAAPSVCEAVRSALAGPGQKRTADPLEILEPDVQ
compound,measurement,setting,value
COc1ccccc1N1CCN(CCCNc2cc(=O)n(C)c(=O)n2C)CC1,outcome,[1],inactive
same,outcome,[2],inactive
same,Potency,[3],inactive
same,Potency,[4],inactive
same,outcome,[5],inactive
same,max response,[6],9.05% (inactive) and -4.71% (inactive) and 2.95% (inactive)
Cc1ccc(F)c(NC(=O)Nc2ccc(-c3cccc4[nH]nc(N)c34)cc2)c1,outcome,[7],inactive
same,max response,[6],19.5% (inactive)
same,remaining parasite growth % (stronger effect = lower value),[8],81.3%
same,"activity, percent of control",[9],67.8%
same,"remaining proliferation (% of control), lower = more inhibition",[10],23.1%
same,"parasite growth remaining, % of DMSO control (lower = more inhibition)",[11],37.7%
CC1(C)CCC2=C(O1)c1ccccc1C(=O)C2=O,outcome,[1],inactive
same,outcome,[2],inactive
same,Potency,[3],inactive
same,Potency,[4],inactive
same,outcome,[5],inactive
same,Potency,[6],2.82 µM (active)
same,"parasite growth remaining, % of DMSO control (lower = more inhibition)",[11],71%
CCc1ccc(OCc2ccccc2C(=O)Nc2ccc3nc(C)cc(N)c3c2)cc1,Potency,[6],8.33 µM (active)
same,remaining parasite growth % (stronger effect = lower value),[8],-0.867%
same,"activity, percent of control",[9],0.0556%
same,"remaining proliferation (% of control), lower = more inhibition",[10],0.0187%
same,"parasite growth, % of DMSO control",[12],5.35%
same,"parasite growth remaining, % of DMSO control (lower = more inhibition)",[11],6.22%
C[C@@H](O)[C@H]1C(=O)N2C(C(=O)O)=C(S[C@@H]3CN[C@H](C(=O)N(C)C)C3)[C@H](C)[C@H]12,max response,[6],2.89% (inactive)
same,"parasite growth, % of DMSO control",[12],109% [at 9.64 µM]
same,"parasite growth remaining, % of DMSO control (lower = more inhibition)",[11],102% [at 9.64 µM]
O=C(NCc1ccncc1)C12C[C@H]3C[C@@H](C1)CC(c1ccc(Cl)cc1)(C3)C2,"parasite growth, % of DMSO control",[12],20%
same,"parasite growth remaining, % of DMSO control (lower = more inhibition)",[11],93.6%
CC[C@]1(O)C[C@@H]2CN(CCc3c([nH]c4ccccc34)[C@@](C(=O)OC)(c3cc4c(cc3OC)N(C)[C@H]3[C@@](O)(C(=O)OC)[C@H](OC(C)=O)[C@]5(CC)C=CCN6CC[C@]43[C@@H]65)C2)C1,Potency,[6],15.8 µM (active)
same,max response,[6],-2.09% (inactive)
N[C@@]1(C(=O)O)CS(=O)(=O)[C@H]2[C@H](C(=O)O)[C@H]21,"parasite growth, % of DMSO control",[12],57.1%
same,"parasite growth remaining, % of DMSO control (lower = more inhibition)",[11],88.4%
CC(C)NCC(O)COc1cccc2[nH]ccc12 (stereo unspecified),outcome,[1],inactive
same,outcome,[2],inactive
same,Potency,[3],inactive
same,max response,[6],5.47% (inactive) and 6.31% (inactive)
Oc1ccc(C2CCN(c3ccnc4ccccc34)CC2)cc1O,"parasite growth, % of DMSO control",[12],6.17%
same,"parasite growth remaining, % of DMSO control (lower = more inhibition)",[11],13.2%
Clc1ccc(COC(Cn2ccnc2)c2ccc(Cl)cc2Cl)cc1 (stereo unspecified),"parasite growth, % of DMSO control",[12],5.45%
same,"parasite growth remaining, % of DMSO control (lower = more inhibition)",[11],6.85%
CC#CCn1c(N2CCC[C@@H](N)C2)nc2c1c(=O)n(Cc1nc(C)c3ccccc3n1)c(=O)n2C,"parasite growth, % of DMSO control",[12],58%
same,"parasite growth remaining, % of DMSO control (lower = more inhibition)",[11],22.5%
CCCCCNC(=O)N1CCC(CN(Cc2ccc(Cl)cc2)Cc2ccc([N+](=O)[O-])s2)C1 (stereo unspecified),"parasite growth, % of DMSO control",[12],60.8%
same,"parasite growth remaining, % of DMSO control (lower = more inhibition)",[11],25.2%
COc1cccc([C@@H](C)NCCCc2ccccc2Cl)c1,"parasite growth, % of DMSO control",[12],6.27%
same,"parasite growth remaining, % of DMSO control (lower = more inhibition)",[11],78.7%
C=C1C(=O)[C@@]23C(CC[C@@H]1[C@H]2O)[C@@]12CO[C@]3(O)[C@@H](O)[C@@H]1C(C)(C)CC[C@@H]2O (stereo partly specified),"parasite growth, % of DMSO control",[12],33.5%
same,"parasite growth remaining, % of DMSO control (lower = more inhibition)",[11],75.5%
O=C1C[C@@H](c2ccc(O)cc2)Oc2cc(O)cc(O)c21,"parasite growth, % of DMSO control",[12],20%
CC(C)(C)NC(=O)Nc1cccc(Nc2ncc(F)c(NC(C)(C)CO)n2)c1,"parasite growth, % of DMSO control",[12],5.44%
same,"parasite growth remaining, % of DMSO control (lower = more inhibition)",[11],7.22%
COc1ccc(-c2oc3c(CC=C(C)C)c(OC4O[C@H](CO)[C@@H](O)[C@H](O)[C@@H]4O)cc(O)c3c(=O)c2OC2O[C@@H](C)[C@H](O)[C@@H](O)[C@@H]2O)cc1 (stereo partly specified),"parasite growth, % of DMSO control",[12],8.49%
same,"parasite growth remaining, % of DMSO control (lower = more inhibition)",[11],5.99%
C[N+]1(C)[C@@H]2CC(OC(=O)[C@H](CO)c3ccccc3)C[C@H]1[C@H]1O[C@@H]12 (stereo partly specified),"parasite growth, % of DMSO control",[12],93.9%
